# From PubChem BioAssay
# GPR151 activ: human GPR151 activation. Q8TDV0. PathHunter beta-arrestin GPR151 cells, luminescence. activation, % at 11.2 µM. actives 1% (n = 650,000); in the data active means activation above about 4.9%
# FBW7 act: activators of human E3 ligase FBW7. Q969H0. AlphaScreen FBW7–phospho-cyclin E peptide binding, activator screen. normalized activity (activation), % at 26.1 µM. actives 0.13% (n = 650,000). AID 1259310; in the data active means normalized activity above about 1.9%;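 further: purified mutant Fbw7 with reduced substrate affinity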
# MITF inh: blocks human microphthalmia-associated transcription factor; O75030; AlphaScreen MITF homodimerization, bead proximity signal; inhibition, % at 2.6 µM; actives 0.91% (n = 650,000); in the data active means inhibition above about 50%
# TEAD-YAP block: TEAD-YAP interaction inhibition; HEK-TIYL cells, TEAD-Gal4/YAP UAS-luciferase luminescence; inhibition, % at 9.12 µM; actives 1.4% (n = 640,000); in the data active means inhibition above about 32%
# GPR151 confirm: confirmation of human GPR151 activators; GPR151 PathHunter beta-arrestin cells, luminescence, 90 min; % of EA-reagent control over plate median; AID 1508609; shares compounds with GPR151 activ; activation, % at 11.2 µM; 6,700 tested, under 10 active;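 active means mean percent activation across replicates above the confirmation screen cutoff of 4.91%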
# GPR119 counter: activates human GPR119 in a GPR151 counter-screen; shares compounds with GPR151 activ; GPR119 PathHunter beta-arrestin cells, luminescence, 90 min; 0 = compound-well median, 100 = enzyme-acceptor control; activation, % at 11.2 µM; actives 0.3% (n = 6,700);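 active means mean percent activation in the counterscreen above 29.09%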;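 further: counterscreen on off-target GPR119 to flag nonselective hits from the GPR151 activator screen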
# Target sequence (Q8TDV5 whole entry, looked up): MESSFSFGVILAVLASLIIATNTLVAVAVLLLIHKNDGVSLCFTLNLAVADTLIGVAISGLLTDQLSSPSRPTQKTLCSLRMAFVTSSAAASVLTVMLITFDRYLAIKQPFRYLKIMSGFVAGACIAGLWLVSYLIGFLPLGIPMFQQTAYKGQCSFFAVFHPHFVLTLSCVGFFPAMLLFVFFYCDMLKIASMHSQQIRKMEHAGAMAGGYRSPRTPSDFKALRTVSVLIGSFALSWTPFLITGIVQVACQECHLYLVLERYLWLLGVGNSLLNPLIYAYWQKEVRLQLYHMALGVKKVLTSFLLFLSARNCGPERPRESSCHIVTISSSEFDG
# Numbers stand for hits; . = inactive; / = no result given. A selection: hits, their analogues and other compounds. The true share with any hit is near 3.5%.
SMILES,GPR151 activ,FBW7 act,MITF inh,TEAD-YAP block,GPR151 confirm,GPR119 counter
Cc1cc(C)c(NC(=O)C(=O)/C=C(\O)c2ccccc2)c(C)c1,.,.,.,.,/,/
CCN(CC)c1ccc(/C=N/NC(=O)c2ccc(O)cc2O)cc1,6.0,.,.,74,.,.
CC(C)NC(=O)C(=O)N/N=C/c1ccc(OCc2ccc(Cl)cc2)cc1,.,.,.,.,/,/
COc1ccc(/C=C2\Sc3ccc(C(=O)O)cc3NC2=O)cc1OC,.,.,.,.,/,/
C(=N\Nc1nnnn1-c1cccc2ccccc12)/c1ccncc1,.,.,.,.,/,/
O=C(Nc1cc(Cl)ccc1Oc1ccc(Cl)c2ccccc12)c1cc(Cl)cc(Cl)c1O,.,.,.,.,/,/
CCOc1cc(/C=C2\N=C(c3ccc(Br)cc3)OC2=O)cc(I)c1OC(C)=O,.,.,.,.,/,/
CCOc1ccc(NC(=O)c2cccnc2)c([N+](=O)[O-])c1,5.8,.,.,46,.,.
O=C(N/N=C/c1cc(I)ccc1O)c1cc(-c2ccccc2)n[nH]1,.,.,.,.,/,/
N#CC(C#N)=NNc1ccccc1C(=O)O,.,.,.,.,/,/
COCCOC(=O)C1=C(C)Nc2[nH]c(=O)[nH]c(=O)c2C1c1ccsc1 (stereo not drawn),.,.,.,.,/,/
COc1cc(CN2CCc3nnc(CCc4ccccc4)n3CC2)cc(OC)c1O,.,.,.,.,/,/
COC(=O)C(C)Oc1ccc(/C=C2\Oc3cc(OC)ccc3C2=O)cc1OC (stereo not drawn),8.8,.,.,.,.,.
COc1ccc(S(=O)(=O)N2CCN(Cc3ccccc3Br)CC2)cc1,.,.,.,.,/,/
COC(=O)c1ccc(Nc2nc(C)c([N+](=O)[O-])c(Nc3ccc(C(=O)OC)cc3)n2)cc1,12.9,.,.,.,.,.
COc1cc(OC)cc(C(=O)Nc2sc3c(c2C#N)CCN(C(C)=O)C3)c1,7.3,.,.,61,.,.
COc1ccccc1NC(=O)/C=C/c1ccc(C(C)(C)C)cc1,.,.,.,.,/,/
CC1CCN(C(=O)Cn2nc(SCc3ccccn3)nc2N)CC1,17,.,.,.,.,.
O=C(Cc1ccc(F)cc1)NCc1ccccc1,5.2,.,.,.,.,.
O=C(CSc1nc2ccccc2n1S(=O)(=O)c1ccccc1)NCCc1ccccc1,.,.,.,.,/,/
O=C(O)C(=O)/C(=C\c1ccccc1)c1ccc2ccccc2n1,.,.,.,.,/,/
CCOC(=O)c1nc2cc3n(c(C)c-2c1C)C(C)C=C3C (stereo not drawn),.,.,.,.,/,/
Cc1ccc(-c2ccc(SCC(=O)N3CCCC3)nn2)cc1,6.0,.,.,.,.,.
Cc1ccc(-c2ncn(-c3ccc(Nc4ncc5ccc(-c6cnn(C)c6)cc5n4)cc3)n2)cn1,.,.,.,.,/,/
COc1ccc(-c2nc(SCC(=O)Nc3ccc4ccccc4c3)n[nH]2)cc1,.,.,.,.,/,/
SMILES,GPR151 activ,FBW7 act,MITF inh,TEAD-YAP block,GPR151 confirm,GPR119 counter
Cc1ccc(N2C(=O)C3CC=CC(C)C3C2=O)cc1 (stereo not drawn),12,.,.,.,.,.
Cc1ccc(C(C)C)cc1OCCOCCNCCN(C)C,5.1,.,.,.,.,.
O=C(NCC1CCCO1)C1CCC(Cn2c(SCC(=O)N3CCN(c4ccccc4)CC3)nc3ccccc3c2=O)CC1 (stereo not drawn),.,.,.,.,/,/
O=C(Nc1nnc(N2CCCC2)s1)Nc1ccccc1Br,5.5,.,.,.,.,.
O=C(CN1CCN(c2ccccc2)CC1)Nc1cccc2ccccc12,.,.,.,.,/,/
Cc1ccc(NC(=O)c2cnn(-c3ccccc3)c2NC(=O)c2ccc(Cl)cc2)cc1,5.6,.,.,.,.,.
Cc1nc(N2CCCC2)c2ccsc2n1,.,.,.,.,/,/
Cc1cccc(NC(=O)CSc2nnc3n(N)cnn23)n1,.,.,.,.,/,/
CC1(C)C(=O)OC(c2ccccc2F)C2(CCCCC2)C1=O (stereo not drawn),5.3,.,.,.,.,.
Cc1cc(C(=O)N(C)c2ccccc2)on1,.,.,.,.,/,/
COC(=O)c1cc(Nc2ccccc2OC)c2cc(Cl)ccc2n1,.,.,.,.,/,/
Cc1ccc2nc(-c3cc(Cl)c(N)c(Cl)c3)sc2c1,.,.,.,.,/,/
FC(F)(F)c1ccc(Cn2cnc3c(Nc4ccc(N5CCOCC5)cc4)nc(-c4ccccc4)nc32)cc1,5.2,.,.,.,.,.
CC(C)[C@@H]1NC(=O)[C@@H]2C[C@H](NCc3cn(C)nc3-c3ccccc3)CN2C1=O,13,.,.,.,.,.
CCOC(=O)c1ccccc1NC(=O)c1cccc(Cl)c1,.,.,.,.,/,/
S=C1NC2=C(C(c3ccc(Br)cc3)N1)N1CCC2CC1 (stereo not drawn),5.7,.,.,.,.,.
O=C(CN1CCN(C(=O)c2ccccc2)CC1)Nc1ccc(Br)cn1,5.6,.,.,.,.,.
COC(=O)c1cc([N+](=O)[O-])c(C(=O)OC)cc1Oc1ccc(Cl)cc1,6.4,.,.,.,.,.
COc1ccc(S(=O)(=O)Nc2ccc(O)c(Br)c2)cc1,5.9,.,.,.,.,.
Cc1ccccc1NC(=O)NC1(C(=O)N2CCN3CCCC3C2)CCCCC1 (stereo not drawn),12,.,.,.,.,.
CC(C)OC(=O)C1C2C=CC3(CN(Cc4ccccc4)C(=O)C13)O2 (stereo not drawn),5.5,.,.,.,.,.
CCOc1cc(-c2noc(CCC(=O)NC)n2)cc(Br)c1OC,6.6,.,.,.,.,.
Cc1sc2ncn3nnnc3c2c1C,.,.,.,.,/,/
CCc1ccccc1NC(=O)CN(Cc1ccccc1)S(=O)(=O)c1ccc(Br)cc1,6.6,.,.,.,.,.
CCn1c(CCNC(=O)C(C)(C)C)nc2ccccc21,6.7,.,.,.,.,.
SMILES,GPR151 activ,FBW7 act,MITF inh,TEAD-YAP block,GPR151 confirm,GPR119 counter
CN1CCN(C(=O)c2cc3ccccc3nc2Cl)CC1,8.0,.,.,.,.,.
CC1=C(C(=O)Nc2ccc(F)cc2)C(c2ccc(N(C)C)cc2)C2=C(CC(C)(C)CC2=O)N1 (stereo not drawn),5.6,.,.,.,.,.
CC1=C(C(=O)Nc2ccc(CC(=O)NCCc3ccc(Cl)cc3)cc2)SCCO1,.,.,.,.,/,/
CC1(C)CC(=O)N(CC(=O)N2CCCCC2)c2ccccc2S1,5.7,.,.,.,.,.
COc1ccc(/C(C)=N/NC(=O)c2ccccc2)cc1OC,.,.,.,.,/,/
CC(NC(=O)c1cccc(Br)c1)C1CCCO1 (stereo not drawn),.,.,.,.,/,/
